Where “and” joins values, the source holds several entries; their conditions need not be identical. Equal values may be shown once. A structure can be active in one record and inactive in another. Calls of active or inactive are those of the source.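 How the source made its calls, unless noted: active means mean z-score across replicates of 1.96 or higher in either the MELAS or the Rieske mutant cell line; inactive means the rest.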

Experimental findings from PubChem BioAssay are described below.

The nature of assay [1]: stimulators of nuclear beta-catenin in C2C12, primary screen, imaging, WNT3A-conditioned medium, mouse C2C12, NPC library (AID 1117326; in the data active means nuclear beta-catenin stimulation mostly above about 4.2%, no sharp cut-off; inactive means mostly below about 10%). The note with it: stronger effect = higher value.
Assay [2] is described as follows: stimulators of insulin release from INS-1E, primary screen, cell-based, 5 mM glucose, NPC library (AID 1117329;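 active means compound raises insulin release from rat beta cells at 5 mM glucose, no numeric limit stated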). The note with it: rat INS-1E insulin secretion, at 10 µM, stronger effect = higher value.
A short description of assay [3]: growth inhibition of GSK3B-pretreated HCT116 cells – cell-based, CellTiter-Glo, 0.2 to 20 µM (AID 1117336;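 active means compounds lowering colon cancer cell viability after pretreatment blocking the GSK3B kinase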). The conditions noted are these: HCT116 viability after GSK3B inhibitor, at 20 µM, stronger effect = higher value.
Assay [4] can be described thus: inhibition of endothelial tube formation, primary screen, imaging, VEGF stimulated, CD31 staining, tube area, NPC library (AID 1117340;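 active means compound that reduces growth-factor-driven endothelial tube area in a mixed cell culture, no cutoff stated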). The note with it: VEGF-stimulated ADSC/ECFC co-culture, at 10 µM, stronger effect = higher value.
Assay [5] is described as follows: glucagon-like peptide 1 release enhancers, primary assay, NCI-H716 cell line, NPC library (AID 1117341;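 active means compound raises GLP1 secretion from the human gut endocrine cells, with no numeric limit stated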). The conditions noted are these: NCI-H716 cells, at 10 µM, stronger effect = higher value.
Assay [6] can be described thus: HCT116 colon cancer cell growth inhibition, primary screen, CellTiter-Glo luminescence, NPC library (AID 1117342;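 active means compounds that lower survival of HCT116 colon cancer cells in the luminescence readout, no numeric limit stated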). The note with it: at 20 µM (top of the series).
Assay [7] is described as follows: CellTiter-Glo luminescent readout of SW480 viability loss, NPC library primary (AID 1117343;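 active means compounds that lower viability of the colon cancer cells in the luminescence readout, with no numeric limit stated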). The conditions noted are these: CellTiter-Glo luminescence; at 20 µM (top of the series).
Assay [8] in a line: decreased DLD-1 cellular survival, CellTiter-Glo luminescent readout, NPC compound collection, primary HTS (AID 1117346;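 active means compounds that lower survival of DLD-1 colon cancer cells in the luminescence readout, no cutoff given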). The note with it: DLD-1 viability, CellTiter-Glo luminescence; at 20 µM (top of the series).
The nature of assay [9]: differential killing of epithelial or mesenchymal cells, primary screen, imaging, PC-3E GFP, TEM4-18 mCherry, co-culture (AID 1345086;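 active means compounds killing one labelled cell type while sparing the other, by normalised counts and ratio limits, not self-fluorescent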;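 on all read-outs here: cells exposed to compound for 72 h before imaging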;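 on red/green cell ratio (normalised): normalised mesenchymal count divided by normalised epithelial count so high means epithelial killing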). The note with it: imaging cell counts, at 1 µM; for red/green cell ratio (normalised): actives lie on both sides, counts scaled to control wells, 1 = unselective.
A short description of assay [10]: sensitizers of A549 cells to miR-34 induction, primary screen, imaging, A549 dox-inducible miR-34, nuclei and caspase counts (AID 1347080;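 active means compounds whose cell count with miR-34 switched on is under 0.7 times the count with it off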). The conditions noted are these: A549 miR-34 inducible, Hoechst nuclei count, 48 h.
Assay [11] deals with NAD(+) hydrolase SARM1 (Homo sapiens) (UniProt Q6SZW1). The assay can be described thus: SARM1 TIR NADase inhibitors, cell lysate, NAD-Glo luminescence (AID 1508614;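 active means compound whose remaining NAD level is above about 45 nM, limit read from the data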). The conditions noted are these: SAM-TIR HEK293T lysate NADase, at 1 µM, stronger effect = higher value.
Chain of NAD(+) hydrolase SARM1 (Homo sapiens) (Q6SZW1 whole entry, looked up, the tested form may be a part): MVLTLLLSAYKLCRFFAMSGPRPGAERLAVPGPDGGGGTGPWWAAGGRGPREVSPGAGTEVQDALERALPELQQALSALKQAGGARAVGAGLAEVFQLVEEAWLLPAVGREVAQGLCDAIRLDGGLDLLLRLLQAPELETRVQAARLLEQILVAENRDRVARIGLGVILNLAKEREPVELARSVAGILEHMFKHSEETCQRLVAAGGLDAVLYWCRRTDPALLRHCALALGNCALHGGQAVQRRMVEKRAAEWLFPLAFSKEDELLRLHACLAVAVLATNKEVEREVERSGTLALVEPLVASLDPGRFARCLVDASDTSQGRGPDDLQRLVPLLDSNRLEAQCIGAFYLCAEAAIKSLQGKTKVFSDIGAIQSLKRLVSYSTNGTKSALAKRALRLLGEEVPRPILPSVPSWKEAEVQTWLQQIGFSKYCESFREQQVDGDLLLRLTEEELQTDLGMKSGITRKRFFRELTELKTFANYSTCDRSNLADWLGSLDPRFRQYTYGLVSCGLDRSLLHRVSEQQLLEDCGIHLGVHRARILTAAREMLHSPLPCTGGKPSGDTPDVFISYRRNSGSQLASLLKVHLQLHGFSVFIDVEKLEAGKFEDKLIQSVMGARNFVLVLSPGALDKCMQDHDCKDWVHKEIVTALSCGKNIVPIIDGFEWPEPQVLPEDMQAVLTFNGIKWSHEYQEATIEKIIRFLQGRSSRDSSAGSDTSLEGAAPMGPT
Assay [12] concerns the target Mitogen-activated protein kinase 7 (Homo sapiens) (UniProt Q13164). The experiment in a line: ERK5 transactivation activators in reporter cells, primary screen, cell-based, HTS (AID 1508626;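 active means luciferase signal above three times the same-plate solvent-only control wells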;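 further: luciferase driven by Gal4-ERK5 fusion binding five Gal4 sites before minimal TATA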). The note with it: HeLa Gal4-ERK5 transactivation, 18 h, at 5 µM, stronger effect = higher value.
Assay [13] concerns the target 6-phosphogluconate dehydrogenase, decarboxylating (Homo sapiens) (UniProt P52209). The assay can be described thus: 6PGD enzyme inhibitors, primary screen, biochemical, human, recombinant enzyme, NADPH absorbance (AID 1159550;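 active means at least 20% inhibition of 6-phosphogluconate dehydrogenase activity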). The note with it: recombinant 6PGD, NADPH absorbance 341 nm; at 10 µM; stronger effect = higher value.
Assay [14] can be described thus: survival rescue of mitochondrial mutant cells in low glucose, primary screen, MELAS cybrids, Rieske KO mouse fibroblasts, CellTiter-Glo (AID 1508586).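 Further: z relative to plate mean and SD of compound and empty wells.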
The test system of another assay is F380Y. The assay can be described thus: modulators of BK channel variants, profiling panel, selectivity assay, cell-based, U2OS BacMam, thallium flux, beta subunits (AID 1259406;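 active means thallium flux through the channel raised or lowered by more than 3 SD from vehicle-only wells, actives on both sides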;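 further: initial slope of Thallos dye fluorescence rise after thallium is added; log ratio against the mean of 0.3% DMSO vehicle wells on the same plate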). The conditions noted are these: at 30 µM.
The test system of another assay is F380Y/beta2Delta. Described as above. The conditions noted are these: at 30 µM.
Assay [15] addresses Calcium-activated potassium channel subunit alpha-1 (Homo sapiens) + Leucine-rich repeat-containing protein 26 (Homo sapiens) (UniProt Q12791+Q2I0M4). The assay is described as above. The conditions noted are these: F380Y/Slo1WT/gamma1, at 30 µM.
The subject of a further assay is R275C. Described as above. The conditions noted are these: at 30 µM.
A further assay concerns R275C/beta1. The description is as above. The conditions noted are these: at 30 µM.
Another assay has as its system R275C/beta2Delta. The description is as above. The note with it: at 30 µM.
Setting [16] is: measured here: epithelial PC-3E GFP cell survival.
Where [17] appears, read: measured here: mesenchymal TEM4-18 mCherry cell survival.
Where [18] appears, read: stronger effect = lower value, cell number ratio, induced over uninduced.
Where [19] appears, read: measured here: relative caspase fold change +Dox/-Dox.
Setting [20] is: measured here: total cells with miR-34 induction, stronger effect = lower value.
Where [21] appears, read: measured here: total cells without miR-34 induction.
Where [22] appears, read: MELAS cybrid survival, CellTiter-Glo 48 h, stronger effect = higher value.
The mark [23] stands for this setting: Rieske KO mouse fibroblast survival, CellTiter-Glo 72 h.

Chain of Mitogen-activated protein kinase 7 (Homo sapiens) (Q13164 whole entry, looked up, the tested form may be a part): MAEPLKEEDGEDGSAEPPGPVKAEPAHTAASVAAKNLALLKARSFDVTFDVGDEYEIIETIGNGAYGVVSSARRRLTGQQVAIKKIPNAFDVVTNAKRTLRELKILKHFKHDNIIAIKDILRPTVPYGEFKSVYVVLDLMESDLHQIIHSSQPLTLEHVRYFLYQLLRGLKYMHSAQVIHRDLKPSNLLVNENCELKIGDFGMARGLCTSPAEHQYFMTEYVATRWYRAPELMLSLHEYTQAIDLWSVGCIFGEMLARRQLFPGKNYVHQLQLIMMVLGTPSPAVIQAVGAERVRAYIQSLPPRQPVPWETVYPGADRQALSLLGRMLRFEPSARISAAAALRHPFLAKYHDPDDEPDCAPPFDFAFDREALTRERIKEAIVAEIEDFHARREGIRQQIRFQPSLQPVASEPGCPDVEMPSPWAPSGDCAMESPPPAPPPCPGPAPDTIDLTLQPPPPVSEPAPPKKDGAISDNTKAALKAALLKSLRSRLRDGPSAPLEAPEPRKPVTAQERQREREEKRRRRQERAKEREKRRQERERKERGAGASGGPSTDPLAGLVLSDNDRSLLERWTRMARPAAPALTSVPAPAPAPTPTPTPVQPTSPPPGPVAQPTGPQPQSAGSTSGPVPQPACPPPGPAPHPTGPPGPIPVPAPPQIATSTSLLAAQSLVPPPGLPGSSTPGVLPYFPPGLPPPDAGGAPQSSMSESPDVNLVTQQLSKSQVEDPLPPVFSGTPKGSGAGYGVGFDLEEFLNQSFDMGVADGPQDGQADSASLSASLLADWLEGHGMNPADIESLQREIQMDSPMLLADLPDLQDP
Chain of 6-phosphogluconate dehydrogenase, decarboxylating (Homo sapiens) (P52209 whole entry, looked up): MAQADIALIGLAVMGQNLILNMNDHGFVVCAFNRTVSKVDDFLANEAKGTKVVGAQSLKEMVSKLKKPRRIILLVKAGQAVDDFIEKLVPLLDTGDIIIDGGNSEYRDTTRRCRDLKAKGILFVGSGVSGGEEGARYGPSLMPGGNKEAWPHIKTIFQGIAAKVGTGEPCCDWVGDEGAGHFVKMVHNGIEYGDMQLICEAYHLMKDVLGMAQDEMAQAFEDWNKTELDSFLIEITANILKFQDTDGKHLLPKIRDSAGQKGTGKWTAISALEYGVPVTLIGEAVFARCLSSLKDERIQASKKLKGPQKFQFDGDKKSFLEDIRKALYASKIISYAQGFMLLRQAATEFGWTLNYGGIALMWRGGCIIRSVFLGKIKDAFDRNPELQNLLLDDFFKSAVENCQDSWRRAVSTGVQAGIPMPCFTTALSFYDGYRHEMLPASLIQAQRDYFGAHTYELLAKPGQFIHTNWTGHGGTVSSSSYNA
Chain of Calcium-activated potassium channel subunit alpha-1 (Homo sapiens) + Leucine-rich repeat-containing protein 26 (Homo sapiens) (Q2I0M4 whole entry, looked up, one chain of several): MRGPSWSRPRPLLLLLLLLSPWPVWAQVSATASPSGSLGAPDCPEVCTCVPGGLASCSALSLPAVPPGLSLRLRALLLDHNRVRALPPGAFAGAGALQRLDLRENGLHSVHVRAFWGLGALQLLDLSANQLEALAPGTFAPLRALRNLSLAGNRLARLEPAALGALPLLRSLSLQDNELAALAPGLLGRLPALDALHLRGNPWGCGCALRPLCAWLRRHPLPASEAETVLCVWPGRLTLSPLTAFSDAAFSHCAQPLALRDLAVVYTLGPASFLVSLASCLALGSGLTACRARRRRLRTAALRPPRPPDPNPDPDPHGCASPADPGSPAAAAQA

As to `C=CCCCCCCCCC(=O)O`, the nuclear beta-catenin stimulation in assay [1] (at 10 µM) is -0.1% (inactive) and -2.1% (inactive); in [1] (stimulation, at 2 µM), 0.8% and -1.5%. Also, in [2], the insulin secretion stimulation is -1.7% (inactive) and 0.4% (inactive). For the same compound, the viability decrease in assay [3] was -6.75% (inactive) and -111% (inactive). In addition, the tube area decrease in assay [4] is 3.3% (inactive) and 1.9% (inactive). In assay [5], the GLP1 secretion stimulation is 1.3% (inactive) and -1.9% (inactive). The inhibition of viability in assay [6] was 0.2% (inactive) and 0.1% (inactive). Also, the viability decrease (inhibition) in [7] is 69.8% (active) and 6.3% (inactive); in [8], 14.5% (inactive) and 8% (inactive). In addition, the red/green cell ratio (normalised) in assay [9] was 0.93 (inactive). Further, the normalised cell number in assay [9] (setting [16]) was found to be 1.02; in [9] (setting [17]), 0.95. Further, the values for the fold change in assay [10] (setting [18]) and in assay [10] (setting [19]) were 0.879 (inactive) and 4.79, respectively. Besides, the cell count turned out to be 11700 in assay [10] (setting [20]) and 13300 in assay [10] (setting [21]). Besides, the remaining NAD in assay [11] is 10 nM (inactive). Moreover, the luciferase signal in assay [12] is 20 AU (inactive).
As for `O=c1n(CCCN2CCN(c3cccc(Cl)c3)CC2)nc2ccccn12`, the nuclear beta-catenin stimulation in assay [1] (at 10 µM) was 4.5% (inactive); in assay [1] (stimulation, at 2 µM) it was 0.2%. Also, in assay [2], the insulin secretion stimulation is -0.1% (inactive). Moreover, the viability decrease in [3] is -48.7% (inactive). Moreover, the tube area decrease in assay [4] is 4.5% (inactive). In addition, the GLP1 secretion stimulation in [5] was 0.4% (inactive). Further, the inhibition of viability in [6] is 16.6% (inactive). In addition, the viability decrease (inhibition) in assay [7] is 9.9% (inactive); in assay [8] it was 2.2% (inactive). Also, the inhibition in assay [13] was -5.67% (inactive). Besides, in [9], the red/green cell ratio (normalised) was 1.12 (inactive). For the same compound, the results for the normalised cell number in assay [9] (setting [16]) and in assay [9] (setting [17]) were 1.02 and 1.14, respectively. The results for the z-score in assay [14] (setting [22]) and in assay [14] (setting [23]) were 0.0745 (inactive) and -0.0668, respectively. Also, the remaining NAD in [11] was 10 nM (inactive). For the same compound, the luciferase signal in [12] is 72 AU (inactive). The log fold change Tl+ flux with F380Y was 0.0157 (inactive); in the assay on F380Y/beta2Delta it was 0.035 (inactive); in assay [15], 0.0319 (inactive); with R275C it was 0.0186 (inactive); in the assay with R275C/beta1, 0.025 (inactive); in the assay with R275C/beta2Delta, 0.0634 (inactive).
With `Nc1nc2ccc(OC(F)(F)F)cc2s1`, the nuclear beta-catenin stimulation was 0.7% (inactive) in [1] (at 10 µM) and -0.8% in assay [1] (stimulation, at 2 µM). Also, in assay [2], the insulin secretion stimulation is -2.4% (inactive). For the same compound, the viability decrease in assay [3] is 32.5% (inactive). In addition, in assay [4], the tube area decrease is 34% (inactive). Also, in assay [5], the GLP1 secretion stimulation is 0.6% (inactive). The inhibition of viability in assay [6] was 21.7% (inactive). Further, the viability decrease (inhibition) in assay [7] is 88.8% (active); in assay [8], 47.1% (inactive). In addition, the inhibition in [13] is 2.66% (inactive). Further, the red/green cell ratio (normalised) in assay [9] was 1.07 (inactive). Also, the normalised cell number in assay [9] (setting [16]) amounted to 1.04; in assay [9] (setting [17]), 1.11. In addition, the z-score in [14] (setting [22]) is 0.0258 (inactive) and 0.56 (inactive) and -1.11 (inactive); in [14] (setting [23]) it was 0.111 and -0.202 and -1.33. The remaining NAD in [11] was 10 nM (inactive).
Take `CCn1cc(C(=O)O)c(=O)c2cc(F)c(N3CCNCC3)cc21`: the nuclear beta-catenin stimulation in assay [1] (at 10 µM) is 0.1% (inactive); in assay [1] (stimulation, at 2 µM) it was -1.2%. For the same compound, the insulin secretion stimulation in assay [2] was 1.1% (inactive). Further, the viability decrease in [3] is 13.9% (inactive). Also, the tube area decrease in [4] was -4.6% (inactive). The GLP1 secretion stimulation in assay [5] was 4.3% (inactive). For the same compound, the inhibition of viability in [6] was 4.5% (inactive). Besides, the viability decrease (inhibition) in assay [7] is -12% (inactive); in [8], -0.1% (inactive). The inhibition in assay [13] is -0.111% (inactive). In addition, the red/green cell ratio (normalised) in assay [9] is 1.22 (inactive) and 1.14 (inactive). The normalised cell number is 0.92 and 1.12 in [9] (setting [16]); 1.13 and 1.28 in assay [9] (setting [17]). Further, the fold change was 0.843 (inactive) and 0.881 (inactive) and 0.867 (inactive) in [10] (setting [18]); 1.43 and 1.17 in [10] (setting [19]). Further, the cell count in assay [10] (setting [20]) is 7840 and 11600 and 9850; in assay [10] (setting [21]) it was 9310 and 13200 and 11400. Further, the z-score in assay [14] (setting [22]) was 1.33 (inactive) and -0.232 (inactive); in assay [14] (setting [23]) it was -0.144 and -0.221. Also, in [11], the remaining NAD was 10 nM (inactive). The luciferase signal in assay [12] is 56 AU (inactive).
